Structures are written as SMILES. Where “and” joins values, the source holds several entries; their conditions need not be identical. Equal values may be shown once. Inconclusive results are not listed. A call without a number means that no potency is given here. Calls of active or inactive are those of the source. The call rests on the fitted dose curve; in most records, active means well fitted inhibition curve with a large enough effect in the repeat runs; inconclusive means weak or mixed curves; inactive means no such curve, though single readings can be large or run the other way.
Potency means the concentration at half of the fitted maximal effect.

Sequence of Cytochrome P450 3A4 (Homo sapiens) (P08684 whole entry, looked up): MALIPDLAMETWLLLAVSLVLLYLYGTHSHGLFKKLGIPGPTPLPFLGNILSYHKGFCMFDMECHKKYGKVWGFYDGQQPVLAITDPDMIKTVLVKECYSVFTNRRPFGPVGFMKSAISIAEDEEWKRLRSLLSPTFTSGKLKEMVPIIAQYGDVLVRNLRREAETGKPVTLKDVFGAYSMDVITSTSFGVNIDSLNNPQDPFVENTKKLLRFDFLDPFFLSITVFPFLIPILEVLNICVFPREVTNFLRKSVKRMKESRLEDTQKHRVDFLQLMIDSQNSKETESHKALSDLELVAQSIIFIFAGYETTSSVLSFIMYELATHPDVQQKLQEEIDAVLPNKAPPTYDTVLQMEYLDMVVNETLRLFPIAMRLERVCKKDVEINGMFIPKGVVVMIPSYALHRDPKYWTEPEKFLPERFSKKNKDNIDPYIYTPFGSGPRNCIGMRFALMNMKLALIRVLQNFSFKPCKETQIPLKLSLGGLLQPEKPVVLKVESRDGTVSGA

In the assay the target is Cytochrome P450 3A4 (Homo sapiens) (UniProt P08684). Kind of assay: Cytochrome P450 Family 3 Subfamily A Member 4 (CYP3A4) small molecule antagonists: luciferase reporter qHTS assay (AID 1671201). Further: nearly all actives have a fitted effect of over 50% in size. Conditions: P450-Glo CYP3A4 enzyme, luciferin luminescence, 1 h; series mostly up to 115 µM; activity change, negative = inhibition: at the top concentration. Put shortly:
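qHTS, 1536-well. CYP3A4 + proluciferin substrate, cpd 10 min RT → NADPH regen 1 h RT → detection reagent 20 min → luminescence (RLU). Ketoconazole positive control.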
`CCOCCOCCO`: the Potency result was “inactive”.
`CC1=CCC(C(C)(C)O)CC1` (centres undefined): the Potency entry is “inactive”.
On the same count and under the same terms, the result for `CC(=O)c1ccccn1` reads “inactive”; that for `NC=O`, “inactive”; that for `O=CCCCC=O`, “inactive”.
`COc1ccc(C(=O)CC(=O)c2ccc(C(C)(C)C)cc2)cc1`: the “activity change, negative = inhibition” value was 2.45% [at 52.9 µM] (inactive).
On to `Cc1[nH]c(=O)c(C#N)cc1-c1ccncc1`, for which the “activity change, negative = inhibition” value was -6.41% [at 52.9 µM] (inactive).
As for `Nc1ncnc2nc[nH]c12`, the Potency entry was “inactive”.
With `Cc1c(C(N)=O)cc([N+](=O)[O-])cc1[N+](=O)[O-]`, the Potency result was “inactive”.
Take `O=Cc1ccccc1O`: the Potency result is “inactive”.
The same measure, in the same setting: the result for `C[Si](C)(C)O[Si](C)(C)C` reads “inactive”.
Still for that read-out and setting: the result for `O=C(O)c1ccccc1Nc1cccc(C(F)(F)F)c1` reads “inactive”; that for `O=C(/C=C/c1ccccc1)OCc1ccccc1`, “inactive”; that for `CCCC(=O)O`, “inactive”.
Regarding `C[C@]12CC[C@H]3[C@@H](CCC4=CC(=O)CC[C@@]43C)[C@@H]1CC[C@@H]2C(=O)CO`, the Potency result is “inactive”.
As for `OC[C@H]1O[C@@H]2O[C@H]3[C@H](O)[C@@H](O)[C@@H](O[C@H]4[C@H](O)[C@@H](O)[C@@H](O[C@H]5[C@H](O)[C@@H](O)[C@@H](O[C@H]6[C@H](O)[C@@H](O)[C@@H](O[C@H]7[C@H](O)[C@@H](O)[C@@H](O[C@H]8[C@H](O)[C@@H](O)[C@@H](O[C@H]1[C@H](O)[C@H]2O)O[C@@H]8CO)O[C@@H]7CO)O[C@@H]6CO)O[C@@H]5CO)O[C@@H]4CO)O[C@@H]3CO`, the Potency result is “inactive”.
Same read-out and setting: the result for `CCCCC(CC)COCC1CO1` (centres undefined) reads “inactive”; that for `Nc1ncn([C@@H]2O[C@H](CO)[C@@H](O)[C@H]2O)c(=O)n1`, “inactive”; that for `CCOC(=O)C(C#N)=C(c1ccccc1)c1ccccc1`, “inactive”.
For `C[C@]12CCC(=O)C=C1CC[C@@H]1[C@@H]2C(=O)C[C@@]2(C)[C@H]1CC[C@]2(O)C(=O)CO`, the Potency result was “inactive”.
As to `Nc1ccc(Nc2ccccc2)cc1`, the Potency was 5.58 µM (active) and 11.3 µM (active) and 7.96 µM (active).
In the case of `CCCCC(CC)COC(=O)c1ccc(N(C)C)cc1` (centres undefined), the “activity change, negative = inhibition” value was -8.12% (inactive).
For `C=C(C)C1CC=C(C)CC1` (centres undefined), the Potency entry is “inactive”.
On to `Nc1ccc(S(=O)(=O)Nc2cnc3ccccc3n2)cc1`, for which the “activity change, negative = inhibition” value is -19.4% [at 52.9 µM] (inactive).
Consider `O=S(=O)(O)c1ccc(O)cc1`, for which the Potency entry is “inactive”.
Regarding `O=C1c2cccc(O)c2C(=O)c2c(O)cccc21`, the Potency result was “inactive”.
In the case of `S=C(NC1CCCCC1)NC1CCCCC1`, the Potency is 17.5 µM (active) and 28.3 µM (active).
Consider `CCCCOCCOCCO`, for which the Potency result is “inactive”.
Take `CC(C)(C)NC(=O)[C@H]1CC[C@H]2[C@@H]3CC[C@H]4NC(=O)C=C[C@]4(C)[C@H]3CC[C@]12C`: the “activity change, negative = inhibition” value is -10.7% [at 52.9 µM] (inactive).

(Values after PubChem BioAssay (Tox21).)
